TEAD-YAP block: TEAD-YAP interaction inhibition; inhibition, % at 9.12 µM; HEK-TIYL cells, TEAD-Gal4/YAP UAS-luciferase luminescence; AID 1259422; actives 1.4% (n = 640,000); in the data active means inhibition above about 32%;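 further: 0% = median of test compound wells and 100% = reference inhibitor wells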
MITF inh: inhibitors of human MITF | O75030 | AlphaScreen MITF homodimerization, bead proximity signal | inhibition, % at 2.6 µM | actives 0.91% (n = 650,000); in the data active means inhibition above about 50%;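 further: 0% = vehicle wells with protein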
GPR151 activ: activators of human GPR151 | Q8TDV0 | PathHunter beta-arrestin GPR151 cells, luminescence | activation, % at 11.2 µM | actives 1% (n = 650,000); in the data active means activation above about 4.9%;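 further: 0% = median of compound wells and 100% = cells with positive control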
FBW7 act: human FBW7 E3 ligase activation, primary screen | Q969H0 | AlphaScreen FBW7–phospho-cyclin E peptide binding, activator screen | normalized activity (activation), % at 26.1 µM | actives 0.13% (n = 650,000); in the data active means normalized activity above about 1.9%;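 further: purified mutant Fbw7 with reduced substrate affinity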
GPR151 conf act: confirmation of human GPR151 activators | AID 1508609 | activation, % at 11.2 µM | GPR151 PathHunter beta-arrestin cells, luminescence, 90 min; % of EA-reagent control over plate median | shares compounds with GPR151 activ | 6,700 tested, under 10 active;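 active means mean percent activation across replicates above the confirmation screen cutoff of 4.91%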
GPR119 ag: GPR119 activation, counter-screen for GPR151 activators; AID 1508611; activation, % at 11.2 µM; actives 0.3% (n = 6,700); GPR119 PathHunter beta-arrestin cells, luminescence, 90 min; 0 = compound-well median, 100 = enzyme-acceptor control; shares compounds with GPR151 activ;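 active means mean percent activation in the counterscreen above 29.09%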;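 further: counterscreen on off-target GPR119 to flag nonselective hits from the GPR151 activator screen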
Numbers without * were called inactive; / = no result given; ! = not confirmed by another sample. A selection: hits, their analogues and other compounds. The true share with any hit is near 3.5%.

SMILES	TEAD-YAP block	MITF inh	GPR151 activ	FBW7 act	GPR151 conf act	GPR119 ag
CC(C)(C)c1cc(C=C(C#N)C#N)cc(C(C)(C)C)c1O	91*	-5	6.4*	0	1	18
CCOC(=O)c1c(N)n(Cc2ccc3c(c2)OCO3)c2nc3ccccc3nc12	4	-7	2	0	/	/
C=C(C)[C@H]1CN[C@H](C(=O)O)[C@H]1CC(=O)O	-3	-3	7.6*!	0	0	-1
Clc1ccc(CCNCc2ccccn2)c(Cl)c1	-5	33	-1	0	/	/
COc1ccccc1N1CCN(Cc2ccc([N+](=O)[O-])cc2)CC1	8	37	5.5*	0	-1	8
O=c1c2ccccc2nc(/C=C\c2ccc(F)c(F)c2)n1-c1cccc(Cl)c1	-3	-10	0	0	/	/
Nc1ncnc2c1ccn2[C@@H]1O[C@H](CO)[C@@H](O)[C@H]1O	100*	10	7.1*	0	5.9*	4
COc1ccccc1CCNCc1cc(OC)c(OC)cc1OC	2	28	-2	0	/	/
CS(=O)(=O)c1ccc(N2CCNCC2)c(F)c1	-3	-7	4.9*	0	0	5
Cc1ccc(C2(O)CN3CCC2CC3)c(C)c1 (configuration not stated)	-2	17	0	0	/	/
COc1ccc(OC)c(N2Cc3ccccc3C2=N)c1	-11	-14	5.9*	0	0	3
CCN1CCN(Cc2cc(Br)c(OC)cc2OC)CC1	3	40	3	0	/	/
CN1C(=O)NC(=O)/C(=C/c2ccc(-c3ccccc3[N+](=O)[O-])o2)C1=O	4	1	5.0*	0	-1	-14
COc1cccc(OC)c1C1=NCC(=O)Nc2c1oc1ccc(Br)cc21	58*	5	5.7*	0	0	-4
CCn1c(O)c(C=NCCc2c[nH]c3ccccc23)c(=O)[nH]c1=O	4	4	5.4*	0	0	-5
O=C(c1ccccc1)c1cc(Br)ccc1NC(=O)c1cc2ccccc2oc1=O	12	-11	1	0	/	/
COc1cccc([C@H](C)NC(=O)c2cn(CCN3CCCC3)c3cc(-c4cn[nH]c4)ccc23)c1	-3	16	11*	0	0	1
CCn1c(C)cc(/C=C2\C(=O)NC(=O)N(c3cccc(Cl)c3)C2=O)c1C	1	3	0	0	/	/
NC1=Nc2ccccc2Sc2ccccc21	-27	-1	5.3*	0	0	9
COC(=O)C1=C(N)OC(C)=C(C(C)=O)C12C(=O)Nc1ccc(Br)cc12 (configuration not stated)	-9	-3	1	0	/	/
CCC(C)N1CCN(Cc2cccc(F)c2)CC1 (configuration not stated)	4	-1	0	0	/	/

Bioassay records (PubChem BioAssay)
